Laboratory results: the supplement of paper PMC4466140

Assays:
Test in all cases: SPOT peptide array binding signal intensity (averaged, normalized) (arbitrary units (background-subtracted, floor 0; scale differs between SH3 domains)); higher = stronger binding of the SH3 domain to the peptide
AgAbp1 = target: AgAbp1
In short: (§1)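 E. coli BL21(DE3) was used to express GST-fused SH3 domains from four yeast species, which were then purified on glutathione Sepharose. These were incubated at 10 μg/ml in TBS-based blocking buffer overnight at 4°C on cellulose membranes carrying synthetic 15-mer peptides, in which cysteines were replaced by serines. Binding signal is the replicate average of normalized, background-subtracted spot intensity, in arbitrary units that differ between domains.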

AgBbc1 = target: AgBbc1
In short: as §1

AgBem1-D1 = target: AgBem1-D1
In short: as §1

AgBzz1-D1 = target: AgBzz1-D1
In short: as §1

AgBzz1-D2 = target: AgBzz1-D2
In short: as §1

AgCyk3 = target: AgCyk3
In short: as §1

AgFus1 = target: AgFus1
In short: as §1

AgHof1 = target: AgHof1
In short: as §1

AgHse1 = target: AgHse1
In short: as §1

AgLsb1 = target: AgLsb1
In short: as §1

AgLsb4 = target: AgLsb4
In short: as §1

AgMyo5 = target: AgMyo5
In short: as §1

AgNbp2 = target: AgNbp2
In short: as §1

AgRvs167 = target: AgRvs167
In short: as §1

AgSho1 = target: AgSho1
In short: as §1

AgSla1-D1-D2 = target: AgSla1-D1-D2
In short: as §1

AgSla1-D3 = target: AgSla1-D3
In short: as §1

CaAbp1-D1 = target: CaAbp1-D1
In short: as §1

CaAbp1-D2 = target: CaAbp1-D2
In short: as §1

CaBbc1 = target: CaBbc1
In short: as §1

CaBem1-D1 = target: CaBem1-D1
In short: as §1

CaBzz1-D1 = target: CaBzz1-D1
In short: as §1

CaBzz1-D2 = target: CaBzz1-D2
In short: as §1

CaCyk3 = target: CaCyk3
In short: as §1

CaFus1 = target: CaFus1
In short: as §1

CaHof1 = target: CaHof1
In short: as §1

CaHse1 = target: CaHse1
In short: as §1

CaLsb1 = target: CaLsb1
In short: as §1

CaLsb4 = target: CaLsb4
In short: as §1

CaMyo5 = target: CaMyo5
In short: as §1

RRRIAYPFYPFKKLG
SPOT peptide array binding signal intensity (AgAbp1): 69
SPOT peptide array binding signal intensity (AgBbc1): ≤ 0
SPOT peptide array binding signal intensity (AgBem1-D1): 22
SPOT peptide array binding signal intensity (AgBzz1-D1): 32.5
SPOT peptide array binding signal intensity (AgBzz1-D2): 9
SPOT peptide array binding signal intensity (AgCyk3): 1
SPOT peptide array binding signal intensity (AgFus1): 337
SPOT peptide array binding signal intensity (AgHof1): 8.75
SPOT peptide array binding signal intensity (AgHse1): 914
SPOT peptide array binding signal intensity (AgLsb1): 1.5
SPOT peptide array binding signal intensity (AgLsb4): 19.5
SPOT peptide array binding signal intensity (AgMyo5): 1.75
SPOT peptide array binding signal intensity (AgNbp2): 124
SPOT peptide array binding signal intensity (AgRvs167): 6.5
SPOT peptide array binding signal intensity (AgSho1): 79
SPOT peptide array binding signal intensity (AgSla1-D1-D2): 22
SPOT peptide array binding signal intensity (AgSla1-D3): ≤ 0
SPOT peptide array binding signal intensity (CaAbp1-D1): 482
SPOT peptide array binding signal intensity (CaAbp1-D2): 238
SPOT peptide array binding signal intensity (CaBbc1): 0.25
SPOT peptide array binding signal intensity (CaBem1-D1): 23
SPOT peptide array binding signal intensity (CaBzz1-D1): 21
SPOT peptide array binding signal intensity (CaBzz1-D2): 9.5
SPOT peptide array binding signal intensity (CaCyk3): 1
SPOT peptide array binding signal intensity (CaFus1): 672
SPOT peptide array binding signal intensity (CaHof1): 0.5
SPOT peptide array binding signal intensity (CaHse1): 47.8
SPOT peptide array binding signal intensity (CaLsb1): ≤ 0
SPOT peptide array binding signal intensity (CaLsb4): 15
SPOT peptide array binding signal intensity (CaMyo5): 0.25
